Measurements published in PubChem BioAssay (NCI).
The panel holds about 79,000 compounds, 15% with a hit somewhere; the sample as a whole holds those more often. Unmarked numbers belong to inactive results. Active and inactive are the calls of the source. No stated cut-off is given here; in the data, active means growth inhibition above about 70%; inactive means the rest.

Test: NCI Yeast Anticancer Drug Screen. Data for the rad18 strain (AID 177)
Conditions: S. cerevisiae rad18 mutant growth inhibition, hits give high values
Method: Growth inhibition of yeast strains with defined genetic alterations is measured as a screen for potential anti-cancer activity. Selected strains with alterations in DNA damage repair or cell cycle control were exposed to compounds and growth inhibition was measured relative to vehicle treated controls. The strain used in this assay is rad18

Row | SMILES | growth inhibition (at 1.2 µM) [%] | growth inhibition (at 3.7 µM) | growth inhibition (at 11.0 µM) | growth inhibition (at 33.0 µM) | growth inhibition (at 100.0 µM)
1 | COc1ccc(N=CN(C)C)c(C)c1 | -50 | -55% | -8% | 89% (active) | 93% (active)
2 | CCOC(=O)C(Br)C(Br)c1ccccc1Cl (stereo not given) | 10 | 29% | 89% (active) | 99% (active) | 99% (active)
3 | Cc1nc(-c2cc3cc([N+](=O)[O-])ccc3oc2=O)cs1 | 1 | 2% | 7% | 34% | 94% (active)
4 | C=C(C(=C)n1nnc(C(=O)OC)c1C(=O)OC)n1nnc(C(=O)OC)c1C(=O)OC | 0 | 0% | 1% | 0% | -1%
5 | Cc1ccc2c3ccc4c(c3n(C)c2c1)C(=O)C=CC4=O | 4 | 14% | 15% | 39% | 82% (active)
6 | CN(C)CCOC1(Cc2ccc(F)cc2)CCC(C(C)(C)C)CC1 (stereo not given) | -9 | -23% | -2% | 18% | 98% (active)
7 | CCOC1(c2cccc([N+](=O)[O-])c2)c2ccccc2Oc2ccccc21 | -1 | 1% | -12% | -9% | 12%
8 | Cc1cc(N(CCOS(C)(=O)=O)CCOS(C)(=O)=O)ccc1C=Nc1ccc(-c2csc(-c3ccccc3)n2)c(Cl)c1 | 58 | 83% (active) | 94% (active) | 97% (active) | 89% (active)
